These results are taken from PubChem BioAssay (NCATS).

The target of test [1] is Lysosomal acid glucosylceramidase (Homo sapiens) (UniProt P04062). In words: Glucocerebrosidase-p2 (AID 348; in the data active = potency below about 10 µM; note: potency is the fitted concentration of half-maximal effect). The note with it: purified GBA, blue fluorogenic substrate, 40 min. In a few lines: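 Normal human glucocerebrosidase (0.2 nM) with blue fluorogenic substrate (80 uM final) in citrate/phosphate pH 5.9 with 10mM sodium taurocholate, 0.01% tween-20; 40 min RT, NaOH/glycine stop; fluorescence Ex 365/Em 440; AC50 from a titration from 0.6 nM upwards.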
Sequence of Lysosomal acid glucosylceramidase (Homo sapiens) (P04062 whole entry, looked up): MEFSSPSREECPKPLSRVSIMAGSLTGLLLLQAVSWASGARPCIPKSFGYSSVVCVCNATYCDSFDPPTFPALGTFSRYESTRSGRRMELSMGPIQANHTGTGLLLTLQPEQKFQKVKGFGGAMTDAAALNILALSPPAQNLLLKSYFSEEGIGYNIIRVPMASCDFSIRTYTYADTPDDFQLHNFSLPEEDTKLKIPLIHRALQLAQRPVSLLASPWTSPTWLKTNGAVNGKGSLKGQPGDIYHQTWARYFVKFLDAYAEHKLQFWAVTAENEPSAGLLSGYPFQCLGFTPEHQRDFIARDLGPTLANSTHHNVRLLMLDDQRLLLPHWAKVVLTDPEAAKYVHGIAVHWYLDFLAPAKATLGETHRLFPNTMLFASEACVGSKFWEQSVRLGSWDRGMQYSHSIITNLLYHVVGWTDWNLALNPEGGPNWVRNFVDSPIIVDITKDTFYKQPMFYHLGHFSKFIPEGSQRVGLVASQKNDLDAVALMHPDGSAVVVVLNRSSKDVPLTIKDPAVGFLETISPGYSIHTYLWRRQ

Test [2] concerns the target Cytochrome P450 1A2 (Homo sapiens) (UniProt P05177). The experiment in a line: p450-cyp1a2 (AID 410; calls by dose curve; note: potency is the fitted concentration of half-maximal effect;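 for activity change, negative = inhibition: -100% = full effect of reference inhibitor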). The note with it: recombinant CYP1A2, luciferin-ME demethylation, luminescence; series mostly up to 57 µM. Summed up: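 O-Demethylation of luciferin 6' methyl ether by human CYP1A2 is monitored as luciferase luminescence. Substrate sits at Km (100uM); enzyme is 20nM. Values are scaled to 57 uM furafylline as maximal inhibition.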

For test [3], the target named is Glucocorticoid receptor (Homo sapiens) (UniProt P04150). The experiment in a line: GR-GFP Redistribution (AID 450;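 active = compounds whose dose series gives a full or clear partial fitted curve of increased nuclear translocation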; note: potency is the fitted concentration of half-maximal effect). The note with it: U2OS GR-GFP nuclear translocation, laser cytometry, 2 h.
Sequence of Glucocorticoid receptor (Homo sapiens) (P04150 whole entry, looked up): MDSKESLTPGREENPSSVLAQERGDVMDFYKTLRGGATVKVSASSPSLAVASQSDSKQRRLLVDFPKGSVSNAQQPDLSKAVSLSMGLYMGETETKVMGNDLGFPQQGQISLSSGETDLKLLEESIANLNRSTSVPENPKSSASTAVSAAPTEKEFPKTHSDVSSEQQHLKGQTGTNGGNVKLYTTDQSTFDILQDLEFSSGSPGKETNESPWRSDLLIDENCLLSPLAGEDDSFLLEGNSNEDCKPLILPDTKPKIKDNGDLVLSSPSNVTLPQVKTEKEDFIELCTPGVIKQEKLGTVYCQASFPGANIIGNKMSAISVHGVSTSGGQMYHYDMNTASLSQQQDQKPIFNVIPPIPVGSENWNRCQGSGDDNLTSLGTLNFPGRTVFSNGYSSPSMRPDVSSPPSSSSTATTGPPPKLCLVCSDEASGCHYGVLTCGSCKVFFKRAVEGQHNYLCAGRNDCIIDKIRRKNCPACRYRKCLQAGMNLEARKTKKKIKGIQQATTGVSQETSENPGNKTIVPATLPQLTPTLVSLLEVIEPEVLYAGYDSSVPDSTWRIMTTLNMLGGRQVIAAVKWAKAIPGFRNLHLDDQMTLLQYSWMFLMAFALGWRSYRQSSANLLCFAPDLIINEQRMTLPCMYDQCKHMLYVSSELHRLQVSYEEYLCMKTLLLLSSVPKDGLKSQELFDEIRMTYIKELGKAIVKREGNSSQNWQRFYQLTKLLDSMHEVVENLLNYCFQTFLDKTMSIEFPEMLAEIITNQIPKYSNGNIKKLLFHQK
Test [4] has the same target. In words: GR-EFC Redistribution (AID 451; calls by dose curve; note: potency is the fitted concentration of half-maximal effect). The note with it: CHO-K1 GR-EFC translocation, beta-gal luminescence, 2 h. Summed up:
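CHO-K1 cells expressing nuclear EA and GR-ED fragments of b-gal; compounds titrated up to 46 uM final, 2 h at 37 C. GR nuclear translocation read as complemented b-gal luminescence after 1 h RT detection.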

Test [5] deals with Mitogen-activated protein kinase 10 (Mus musculus) (UniProt Q61831). The experiment in a line: JNK3 AlphaScreen Assay (AID 530; active = well fitted curve in either direction with a large enough effect, not every such curve was filed as active;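 note: kinase came from lysate of stimulated human HepG2 cells; signal reports phosphorylation of biotinylated GST-cJun 1-79 at Ser73 with 10 µM ATP; % is set by controls: 0 for no effect and ±100 for the full control effect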). The note with it: JNK3 lysate, c-Jun phosphorylation; series mostly up to 57.1 µM. Summed up:
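Activity was read by AlphaScreen after JNK3-containing HepG2 lysate (cytokine pre-activated) phosphorylated biotinylated GST-cJun with 10 uM ATP at room temperature. Phospho-Ser73 cJun antibody with Protein-A acceptor beads provided detection.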

For test [6], the target named is 3',5'-cyclic-AMP phosphodiesterase 4B (Homo sapiens) (UniProt Q07343). The experiment in a line: qHTS Assay for Inhibitors of PDE-IV (AID 607; active = well fitted activation curve with a large enough effect in the main read-out, with a control signal flat, not every such curve was filed as active; note: % of control where 0% means no effect). The note with it: HEK293 ACTOne CNG channel cells, membrane potential fluorescence; series mostly up to 22.9 µM. In a few lines:
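ACTOne HEK293 cells carry a modified cAMP-gated CNG channel and express endogenous PDE4; plated 1000 cells/well, compounds up to 22.9 uM final. Membrane-potential dye fluorescence (ex 535/em 590) was read; parental cells received 10 uM forskolin + 100 uM RO 20-1724.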
(Quantitative high-throughput screening tests each substance at several concentrations.)

Test [7] deals with Cytochrome P450 3A4 (Homo sapiens) (UniProt P08684). In words: qHTS Assay for Activators of Cytochrome P450 3A4 (AID 885). Note: nearly all actives have a fitted effect of over 65% in size. The note with it: recombinant CYP3A4, Luciferin-PPXE luminescence, 60 min; series mostly up to 57.1 µM. Summed up: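 CYP3A4 activity: Luciferin-PPXE O-dealkylation, 25uM substrate, 200mM KPO4, RT throughout. Read-out is luciferase luminescence; higher values reflect activation.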
Sequence of Cytochrome P450 3A4 (Homo sapiens) (P08684 whole entry, looked up): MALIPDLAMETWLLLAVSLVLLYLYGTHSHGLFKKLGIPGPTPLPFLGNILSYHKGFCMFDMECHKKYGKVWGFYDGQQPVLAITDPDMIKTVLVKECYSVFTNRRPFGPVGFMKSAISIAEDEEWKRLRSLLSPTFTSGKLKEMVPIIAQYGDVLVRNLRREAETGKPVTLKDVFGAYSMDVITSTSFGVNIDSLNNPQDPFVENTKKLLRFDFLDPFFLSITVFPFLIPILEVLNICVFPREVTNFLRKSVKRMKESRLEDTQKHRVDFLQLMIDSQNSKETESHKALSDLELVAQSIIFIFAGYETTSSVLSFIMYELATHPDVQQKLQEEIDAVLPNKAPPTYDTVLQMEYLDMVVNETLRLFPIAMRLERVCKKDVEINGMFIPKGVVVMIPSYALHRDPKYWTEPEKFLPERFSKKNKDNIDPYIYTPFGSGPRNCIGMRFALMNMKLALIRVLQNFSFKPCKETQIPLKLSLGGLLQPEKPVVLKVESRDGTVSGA

A short description of test [8]: Confirmatory qHTS for small molecule stabilizers of the endoplasmic reticulum resident proteome: Secreted ER Calcium Modulated Protein (SERCaMP) assay (AID 1508628). Note: nearly all actives have a fitted effect of over 40% in size. Note: potency is the fitted concentration of half-maximal effect. The note with it: SERCaMP secreted luciferase ER calcium/proteostasis reporter; series mostly up to 76.3 µM. In a few lines: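 Reporter secretion upon ER calcium depletion (100 nM thapsigargin, 4 h, 37C) is measured as medium luminescence with coelenterazine, after 16 h compound pretreatment of SH-SY5Y-GLuc-SERCaMP cells; primary at three concentrations up to 38.3 uM, follow-up at 11 (up to 76.6 uM).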

A short description of test [9]: Cell Viability qHTS for small molecule stabilizers of the endoplasmic reticulum resident proteome (AID 1508629).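 Note: human SH-SY5Y neuroblastoma cells carrying the GLuc-SERCaMP reporter; compound exposure about 46 h in total before the viability read; % is set by controls: 0 for no effect and ±100 for the full control effect.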 The note with it: cell viability counter-screen, 100 nM thapsigargin for final 4 h.
Test [10] is described as follows: AP1 Signaling Pathway (AID 357; active = well fitted curve in either direction with a large enough effect, not every such curve was filed as active;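 note: ME-180 reporter cells stimulated with EGF at its EC50 level; % is set by controls: 0 for no effect and ±100 for the full control effect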). The note with it: ME-180 AP-1-bla reporter, EGF-induced, beta-lactamase ratio, 5 h; at 7.69 µM (top of the series) unless noted. In a few lines:
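Titration-series screen for positive or negative modulators of EC50 EGF-induced signaling in ME-180 cells carrying an AP-1-driven beta-lactamase reporter. After 5 hours at 37 degrees Celsius, CCF4 460nm/530nm emission ratio gave %Activity; AC50 values derived.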

Test [11] in a line: NFAT Signaling Pathway (AID 444; active = well fitted curve in either direction with a large enough effect, not every such curve was filed as active;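 note: carbachol stimulus at about its EC50 of 1 µM final; % is set by controls: 0 for no effect and ±100 for the full control effect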). The note with it: Jurkat NFAT-bla M1, carbachol, beta-lactamase ratio, 5 h; at 7.69 µM (top of the series) unless noted. Summed up:
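Jurkat cells with NFAT-driven β-lactamase reporter and co-expressed M1 receptor, stimulated with carbachol (final 1 uM, ~EC50), compound titration, 5 h at 37 °C. CCF4 loaded 1 h at RT; 460/530 nm ratio gave %activity and AC50.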

Test [12] is described as follows: Stat Signaling Pathway (AID 446; active = well fitted curve in either direction with a large enough effect, not every such curve was filed as active). The note with it: ME-180 (cervical carcinoma) SIE beta-lactamase reporter, IL-6 stimulated, 5 h; at 7.69 µM (top of the series) unless noted. Summed up: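 Compound effects on IL-6-induced STAT reporter activity were measured in ME-180 cells. After overnight culture, cells were co-treated with 40 pM IL-6 for 5 hrs before beta-lactamase substrate loading at room temperature.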

Test [13] in a line: Counterscreen qHTS for small molecule stabilizers of the endoplasmic reticulum resident proteome: GLuc-NoTag assay (AID 1508627).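 Note: 0% = thapsigargin alone and -100% = DMSO vehicle control.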 The note with it: Gaussia luciferase NoTag secretion counterscreen, luminescence, thapsigargin 100 nM for final 4 h; series mostly up to 76.4 µM. Summed up: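 Counterscreen line: SH-SY5Y-GLuc-NoTag. Seed, 5 h; compound, 19 h; thapsigargin 100 nM, 4 h; 37C/5% CO2. Readout: secreted GLuc luminescence, coelenterazine 0.07x final, no lysis.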
In general terms: Counterscreens check selectivity or assay interference.

The nature of test [14]: qHTS Assay for Lipid Storage Modulators (AID 1519; calls by dose curve). The note with it: Drosophila S3 cells, BODIPY lipid droplet/cell ratio, laser cytometry, cells loaded with oleic acid; for activity change, negative = inhibition: at 57.5 µM (top of the series). Summed up:
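Cells seeded at 5,000 per well were treated with compounds over a concentration series and loaded with oleic acid (400 uM, as added). Lipid droplet fluorescence (488 nm excitation, 500-530 nm channel) was read by laser-scanning cytometry and normalized to 20 uM Triacsin C.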

For test [15], the target named is Dual specificity protein kinase CLK4 (Homo sapiens) (UniProt Q9HAZ1). The experiment in a line: qHTS Assay for Inhibitors of CDC-like Kinase 4 (Kinase-Glo Assay) (AID 1770). Note: % is set by controls: 0 for no effect and ±100 for the full control effect; nearly all actives have a fitted effect of over 65% in size. The note with it: recombinant Clk4, Kinase-Glo ATP depletion luminescence; series mostly up to 66.7 µM. In a few lines:
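Luminescent ATP-depletion read-out (Kinase-Glo) after 4.5 h room-temperature reaction of Clk4 (25 nM final) with RS peptide (100 uM) and ATP (1 uM), pH 7.5 Tris buffer with MgCl2 and DTT.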

Test [16] has the same target. In words: qHTS Assay for Inhibitors of CDC-like Kinase 4 (ADP-Glo Assay) (AID 1771). Note: % is set by controls: 0 for no effect and ±100 for the full control effect; nearly all actives have a fitted effect of over 70% in size. The note with it: recombinant CLK4, ADP-Glo luminescence; series mostly up to 80 µM. In a few lines: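 Compounds are pin-transferred onto substrate mix (100 uM RS peptide, 1 uM ATP), then 25 nM Clk4 is added. After 1 hr at room temperature, ADP-Glo reagent runs 45 min, detection reagent 30 min, then luminescence is read.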

For test [17] the target is unchanged. The experiment in a line: qHTS Assay for Inhibitors of CDC-like Kinase 4 (ADP-FP Assay) (AID 1795).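 Note: recombinant human CLK4 phosphorylating RS repeat peptide at 1 µM ATP; % is set by controls: 0 for no effect and ±100 for the full control effect; nearly all actives have a fitted effect of over 60% in size.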 The note with it: Transcreener ADP fluorescence polarization; series mostly up to 50 µM. In a few lines: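 Kinase activity was measured as ADP production using Transcreener orange tracer (4 nM) and ADP antibody (1 ug/mL) fluorescence polarization, with ADP calculated from a calibration curve. The 1 h reaction contained 6.25 nM Clk4, 1 uM ATP and 100 uM RS peptide at pH 7.5 with Mg2+.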

Test [18] concerns the target Ubiquitin carboxyl-terminal hydrolase 1 (Homo sapiens) (UniProt O94782). In words: Inhibitors of USP1/UAF1: Pilot qHTS (AID 504865).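 Note: rhodamine fluorescence freed from ubiquitin-rhodamine substrate followed over time; top concentration of the series differs between compounds; % is set by controls: 0 for no effect and ±100 for the full control effect; nearly all actives have a fitted effect of over 35% in size.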 The note with it: purified USP1/UAF1, Ub-rhodamine cleavage fluorescence; series mostly up to 54.9 µM. In a few lines: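 Deubiquitinase activity followed as kinetic rhodamine fluorescence release from 150 nM Ub-Rho. 1 nM USP1/UAF1 with compound, after 15 min room-temperature preincubation, in HEPES pH 7.8 buffer containing TCEP, EDTA, BSA and Tween-20.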

[19] abbreviates: measured here: cell count channel max response.
The mark [20] stands for this setting: measured here: lipid channel max response.

Structures are written as SMILES. Records with an inconclusive call do not appear. The source made the active and inactive calls. Unless noted, calls come from the whole dose curve; as a rule, active = well fitted curve in the direction sought with a large enough effect; inconclusive = small, poorly fitted or top-dose-only effect, or another doubt; inactive = no such curve, though single readings can be large; an effect the other way counts as inactive or inconclusive.

Sequence of 3',5'-cyclic-AMP phosphodiesterase 4B (Homo sapiens) (Q07343 whole entry, looked up): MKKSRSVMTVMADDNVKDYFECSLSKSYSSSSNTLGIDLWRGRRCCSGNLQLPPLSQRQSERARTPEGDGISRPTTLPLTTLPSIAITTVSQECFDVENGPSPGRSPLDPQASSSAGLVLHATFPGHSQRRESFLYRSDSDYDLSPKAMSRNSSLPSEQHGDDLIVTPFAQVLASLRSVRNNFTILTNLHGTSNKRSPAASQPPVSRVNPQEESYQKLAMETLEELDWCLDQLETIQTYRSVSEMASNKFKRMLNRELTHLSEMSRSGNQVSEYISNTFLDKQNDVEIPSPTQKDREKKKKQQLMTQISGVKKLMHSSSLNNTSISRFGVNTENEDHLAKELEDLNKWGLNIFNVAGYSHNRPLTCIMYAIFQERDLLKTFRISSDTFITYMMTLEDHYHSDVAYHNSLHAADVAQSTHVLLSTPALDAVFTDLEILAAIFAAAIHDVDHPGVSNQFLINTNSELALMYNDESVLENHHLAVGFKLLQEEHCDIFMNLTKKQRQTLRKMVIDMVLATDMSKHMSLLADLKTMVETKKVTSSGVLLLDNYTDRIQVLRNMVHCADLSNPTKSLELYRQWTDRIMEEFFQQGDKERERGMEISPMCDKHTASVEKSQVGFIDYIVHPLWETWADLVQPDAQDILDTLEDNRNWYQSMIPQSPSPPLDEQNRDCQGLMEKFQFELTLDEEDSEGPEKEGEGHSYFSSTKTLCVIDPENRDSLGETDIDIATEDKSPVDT
Sequence of Dual specificity protein kinase CLK4 (Homo sapiens) (Q9HAZ1 whole entry, looked up): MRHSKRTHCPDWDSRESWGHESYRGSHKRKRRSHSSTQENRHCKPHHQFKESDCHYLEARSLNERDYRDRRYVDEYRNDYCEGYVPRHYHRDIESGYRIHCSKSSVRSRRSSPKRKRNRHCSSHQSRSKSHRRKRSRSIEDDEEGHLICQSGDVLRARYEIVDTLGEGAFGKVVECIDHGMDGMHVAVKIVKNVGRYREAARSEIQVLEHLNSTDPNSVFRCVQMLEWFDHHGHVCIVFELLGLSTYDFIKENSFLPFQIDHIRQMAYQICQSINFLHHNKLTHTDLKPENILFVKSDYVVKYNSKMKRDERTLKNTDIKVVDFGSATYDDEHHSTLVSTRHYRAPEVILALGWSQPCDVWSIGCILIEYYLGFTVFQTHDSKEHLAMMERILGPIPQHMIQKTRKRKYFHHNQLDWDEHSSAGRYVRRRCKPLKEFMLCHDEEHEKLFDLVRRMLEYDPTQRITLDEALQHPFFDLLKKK
Sequence of Ubiquitin carboxyl-terminal hydrolase 1 (Homo sapiens) (O94782 whole entry, looked up): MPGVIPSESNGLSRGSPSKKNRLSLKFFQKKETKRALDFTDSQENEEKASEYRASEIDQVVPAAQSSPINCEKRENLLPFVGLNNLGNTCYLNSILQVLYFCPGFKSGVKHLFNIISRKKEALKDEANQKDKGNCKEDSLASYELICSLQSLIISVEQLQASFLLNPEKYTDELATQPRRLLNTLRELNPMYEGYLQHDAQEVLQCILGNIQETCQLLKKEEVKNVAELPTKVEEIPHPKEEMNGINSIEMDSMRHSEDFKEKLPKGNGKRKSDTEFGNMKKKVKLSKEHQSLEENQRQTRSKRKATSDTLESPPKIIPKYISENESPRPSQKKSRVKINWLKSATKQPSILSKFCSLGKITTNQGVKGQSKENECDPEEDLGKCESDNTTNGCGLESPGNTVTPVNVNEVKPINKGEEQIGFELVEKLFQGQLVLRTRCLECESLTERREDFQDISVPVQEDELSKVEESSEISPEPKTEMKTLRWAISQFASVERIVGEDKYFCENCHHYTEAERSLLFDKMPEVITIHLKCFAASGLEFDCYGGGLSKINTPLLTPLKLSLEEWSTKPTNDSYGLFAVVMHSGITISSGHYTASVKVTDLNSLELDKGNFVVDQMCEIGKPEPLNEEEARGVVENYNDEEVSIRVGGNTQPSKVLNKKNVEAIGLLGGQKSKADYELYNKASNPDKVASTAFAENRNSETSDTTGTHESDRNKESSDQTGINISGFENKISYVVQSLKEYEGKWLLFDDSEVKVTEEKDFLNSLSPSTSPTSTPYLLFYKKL
Sequence of Cytochrome P450 1A2 (Homo sapiens) (P05177 whole entry, looked up): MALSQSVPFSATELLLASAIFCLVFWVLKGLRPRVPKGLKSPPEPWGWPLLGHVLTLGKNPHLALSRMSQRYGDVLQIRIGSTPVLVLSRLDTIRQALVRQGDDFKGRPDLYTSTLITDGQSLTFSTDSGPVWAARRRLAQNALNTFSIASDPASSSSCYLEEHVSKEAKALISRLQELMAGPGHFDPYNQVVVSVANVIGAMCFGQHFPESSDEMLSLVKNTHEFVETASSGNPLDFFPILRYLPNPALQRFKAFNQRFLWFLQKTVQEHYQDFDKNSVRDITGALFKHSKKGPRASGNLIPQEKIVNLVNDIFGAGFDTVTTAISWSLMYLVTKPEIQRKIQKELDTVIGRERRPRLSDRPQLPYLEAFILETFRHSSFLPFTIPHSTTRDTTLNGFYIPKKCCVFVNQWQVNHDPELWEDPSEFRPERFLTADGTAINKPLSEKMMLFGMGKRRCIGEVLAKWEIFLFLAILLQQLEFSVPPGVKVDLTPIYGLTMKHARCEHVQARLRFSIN

In the case of `O=c1c(-c2cccs2)nc2cnc(N3CCNCC3)nc2n1-c1ccccc1`, the Potency in test [1] is > 11.4 µM (inactive); in [2] it was 2.51 µM (active); in [3] it was > 9.22 µM (inactive); in test [4], > 46 µM (inactive). In addition, in test [5], the call was inactive. Also, the Potency result in test [6], in test [7] and in test [8] was “inactive” throughout. Also, the max response in test [9] was 6.37% (inactive).
Consider `COCCn1c(=O)c(CCc2ccccc2)nc2cnc(N3CCNCC3)nc21`, for which the Potency was > 11.4 µM (inactive) in [1], > 9.22 µM (inactive) in [3] and > 46 µM (inactive) in test [4]. Also, the activity change, negative = inhibition is -4.91% (inactive) in test [10] and 10.2% (inactive) in test [11]. The activity, negative = inhibition in test [12] is -1.73% (inactive). Also, the call in [5] was inactive. Besides, the Potency entry in test [6] and in [13] was “inactive” throughout.
Take `O=C(c1cc(C(F)(F)F)cc(C(F)(F)F)c1)N1CCC2(CC1)CN(c1ccccn1)C2`: the Potency was 0.37 µM (active) in test [1] and > 46 µM (inactive) in test [4]. The activity change, negative = inhibition in [10] was -8.97% (inactive). Further, the Potency entry in test [2], in test [6] and in [8] was “inactive” each time. Also, the activity, negative = inhibition in [12] was -17.5% (inactive). Moreover, the result in [5] was inactive. Further, the max response in test [9] was -18% (inactive).
As for `COc1cccc(Cn2c(=O)c(C)nc3cnc(N4CCN(C)CC4)nc32)c1`, the Potency in [1] was > 11.4 µM (inactive); in test [3] it was > 9.22 µM (inactive); in test [4] it was > 46 µM (inactive). In addition, the activity change, negative = inhibition in [10] was -0.444% (inactive); in [11], 5.99% (inactive); in test [14], -3.34% (inactive). In addition, the activity, negative = inhibition in test [12] was -11.6% (inactive). Also, the result in test [5] was inactive. In addition, the Potency result in test [6], in [15], in [16], in test [17], in test [18] and in test [8] was “inactive” throughout. For the same compound, the max response in test [14] (setting [19]) worked out at 13.5%; in test [14] (setting [20]) it was 7.13%.
For the compound `COCCn1c(=O)c(-c2ccccc2)nc2cnc(Oc3ccc(OC)cc3)nc21`, the Potency was > 11.4 µM (inactive) in test [1]; 1.26 µM (active) in test [2]; > 9.22 µM (inactive) in test [3]; > 46 µM (inactive) in test [4]; 39.8 µM (active) in test [8]. Moreover, the activity change, negative = inhibition in test [10] is -27.8% (inactive); in test [11] it was 0.481% (inactive). Also, the activity, negative = inhibition in test [12] is -10.2% (inactive). Also, in test [5], the outcome was inactive. For the same compound, the Potency result in [7], in test [15], in test [16], in test [17] and in test [18] was “inactive” throughout. Besides, in test [9], the max response is 4.93% (inactive).
In the case of `COc1ccc(-n2c(=O)c(-c3cccc(C#N)c3)nc3cnc(N4CCNCC4)nc32)cc1`, the activity change, negative = inhibition in [10] was 6.83% (inactive); in test [11], 5.29% (inactive); in [14] it was 9.59% (inactive). Also, the Potency is 15.8 µM (active) in test [2], > 9.22 µM (inactive) in test [3], > 46 µM (inactive) in test [4] and 25.1 µM (active) in test [8]. Besides, the activity, negative = inhibition in test [12] is 13.3% (inactive). In addition, in [5], the outcome was inactive. The Potency entry in test [6], in [15], in test [16], in [17] and in test [18] was “inactive” in each case. Besides, the max response in test [14] (setting [19]) amounted to 24%; in test [14] (setting [20]), 29.5%.
